# High-throughput results (PubChem BioAssay)
# ClpP mod – qHTS Assay for Activators of ClpP. actives 1.9% (n = 340,000). AID 651965, 2013. Potency, µM (highest dose often 57.5 µM), for inactives: at the highest dose activity change, negative = active. purified B. subtilis ClpP, FRET peptide cleavage, 20 min; active = well fitted falling curve with a large enough effect; inconclusive = small, poorly fitted or top-dose-only effect; inactive = no such curve, though single readings can be large or run the other way; note: the source files actives as falling curves though it sought activators and does not explain the sign; nearly all actives have a fitted effect of over 65% in size
# Target sequence (P80244 whole entry, looked up): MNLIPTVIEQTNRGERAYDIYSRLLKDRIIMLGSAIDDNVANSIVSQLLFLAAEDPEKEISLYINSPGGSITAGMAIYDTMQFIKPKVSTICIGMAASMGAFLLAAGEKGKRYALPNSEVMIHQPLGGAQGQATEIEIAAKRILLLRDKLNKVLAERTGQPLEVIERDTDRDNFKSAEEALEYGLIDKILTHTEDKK
#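 Purified B. subtilis ClpP, 10 microg/mL final in Tris/HCl pH8 with KCl, BSA, glycerol and Tween-20, cleaved an Abz/nitrotyrosine-quenched decapeptide. Fluorescence (ex 320, em 430) was read at 0 and 20 min at room temperature. Delta was normalized to 5.8 microM ADEP and DMSO/no-enzyme controls.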
# TDP1 block – TDP1 (human) enzyme inhibition; Q9NUW8; Potency, µM (series often up to 130 µM), for the others: at the highest dose activity change, negative = inhibition, actives largely listed as inhibitors; actives 0.28% (n = 350,000); recombinant TDP1, AlphaScreen DNA substrate cleavage; note: % is set by controls: 0 for no effect and ±100 for the full control effect; nearly all actives have a fitted effect of over 40% in size
#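 Signal: AlphaScreen proximity between streptavidin donor and anti-FITC acceptor beads on intact substrate. Reaction: Tdp1 1 nM, substrate 15 nM final, 5 min RT after 15 min compound preincubation.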
# TDP1 cell noCPT – qHTS for Inhibitors of human tyrosyl-DNA phosphodiesterase 1 (TDP1): qHTS in cells in absence of CPT. DT40 Tdp1-/- hTDP1 cells, no CPT, ATP luminescence, 48 h. Potency, µM (highest dose often 46.2 µM), inactives show at the top dose activity change, negative = growth inhibition, usual class: inhibitors. actives 15% (n = 420,000); note: % is set by controls: 0 for no effect and ±100 for the full control effect; nearly all actives have a fitted effect of over 55% in size
#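 DT40 Tdp1-/-;hTDP1 cells, no CPT (DMSO vehicle only), 400 cells/well; compounds pin-transferred; ≥48 hr, 37 °C; CellTiter-Glo 30 min RT dark, luminescence read.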
# TDP1 cell CPT – DT40-hTDP1 cell growth loss with CPT; chicken DT40 Tdp1-/-;hTDP1 cells + 20 nM CPT, ATP luminescence, 48 h; Potency, µM (top dose mostly 46.2 µM), for the others: at the highest dose activity change, negative = growth inhibition, most hits filed as inhibitors; actives 12% (n = 420,000); note: % is set by controls: 0 for no effect and ±100 for the full control effect; nearly all actives have a fitted effect of over 55% in size
#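 Chicken DT40 Tdp1-/- cells complemented with human TDP1, 400 cells/well, exposed to compounds plus 20 nM camptothecin for at least 48 h at 37 C; viability read as ATP content by CellTiter-Glo luminescence.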
# The depositor's hits bear a star; ? = inconclusive; . = no result shown; ! = not confirmed by another sample; [ ] = another dose, or the depositor's remark. Only some compounds are listed: those with a hit (about 17% of all), similar ones and a draw of the others. Unless noted, calls come from the whole dose curve; as a rule, active = well fitted curve in the direction sought with a large enough effect; inconclusive = small, poorly fitted or top-dose-only effect, or another doubt; inactive = no such curve, though single readings can be large; an effect the other way counts as inactive or inconclusive. Potency is the fitted concentration of half-maximal effect.
SMILES,ClpP mod,TDP1 block,TDP1 cell noCPT,TDP1 cell CPT
COc1ccc(C(=O)OCC(=O)N(Cc2ccccc2)Cc2ccccc2)c(O)c1,-22%,.,18µM*,?
Cc1nc2c(Br)cc(Br)cc2c(=O)n1-c1ccccc1NC1OCC(O)C(O)C1O (centres undefined),-12%,.,8.2µM*,7.3µM*
COc1ccc(CCNc2c3ccccc3nc3ccccc23)cc1OC,.,1%,21µM*,?
Cc1ccc(OCCNC(=O)c2ccccc2SCC(=O)N2CCCC2)cc1,1%,2%,?,?
FC(F)(F)c1cccc(Nc2c3c(nc4ccc(Cl)cc24)CCC3)c1,?,2%,6.5µM*,7.3µM*
O=c1c(-c2nnc(SCc3ccc(Cl)c(Cl)c3)o2)cccn1Cc1ccccc1,?,-12%,21µM*,?
CCCSCCCNC(=O)C1CCCN(c2nn3cc(-c4ccc(OC)cc4)nc3s2)C1 (centres undefined),-2%,1%,13µM*,21µM*
CC(C)(C)c1ccc(CC(=O)N2CCC2(C)C(=O)NCCC#N)cc1 (centres undefined),2%,.,?,?
CCC(CO)Oc1cc(NC(=O)c2ccccc2Cl)c2ncn(C(C)C)c2c1 (centres undefined),-3%,-4%,-12%,-22%
O=c1oc(CCO)cc2ccc(Br)cc12,-10%,2%,6%,0%
CCCN1CCC(C(=O)NC(c2ccc(Cl)cc2)c2ccsc2)CC1 (centres undefined),0%,.,2.9µM*,?
CCCC(=O)NC(Nc1c(C)n(C)n(-c2ccccc2)c1=O)C(Cl)(Cl)Cl (centres undefined),0%,-8%,-24%,-1%
O=C1[C@H](Cc2ccccc2)NC/C=C\C[C@H](c2ccc(Cl)cc2)N1Cc1ccc(Cl)cc1,-2%,.,?,?
Nc1cccc2c(=O)[nH]ccc12,.,17%,.,.
O=C(c1ccc2c(c1)N(Cc1ccccc1F)C(=O)c1ccccc1S2=O)N1CCOCC1 (centres undefined),-1%,5%,-3%,-8%
Cc1ccc(C(=O)Nc2ncc(Cc3ccc(SC(F)F)cc3)s2)cc1,?,4%,1.3µM*,1.2µM*
CCN(c1ccccc1)S(=O)(=O)c1ccc(Cl)c(NC(=O)COC(=O)c2cccc(OC)c2O)c1,-1%,-2%,18µM*,?
COc1cccc(C(=O)C2CCCN(C(=O)c3ccccn3)C2)c1 (centres undefined),-5%,2%,4%,-11%
Cc1ccccc1-c1cnc(C(O)c2ccc(F)c(F)c2)[nH]1 (centres undefined),-2%,.,-14%,-6%
CCOc1ccc(CCN2C(=O)C(=O)N([C@@H](CC(C)C)CN3CCC[C@@H]3CN3C(=O)C(=O)NC[C@@H]3Cc3ccccc3)C[C@@H]2CC(C)C)cc1,2%,.,23µM*,?
C=CCNC(=O)c1onc(CSc2cccc(C)c2)c1C(=O)O,0%,-2%,-8%,-10%
O=c1[nH]cnc2c1ncn2C1OC(CO)CC1F (centres undefined),0%,.,1.8µM*,0.46µM*
O=C1C=CC2=C3c4cc(O)c(O)cc4CC3(O)COC2=C1O (centres undefined),1%,?,?,16µM*!
CCOC(=O)N1CCN(S(=O)(=O)c2cc(Br)cc3c2N(C(C)=O)C(C)C3)CC1 (centres undefined),0%,2%,-18%,-18%
CCC(C)c1ccccc1OCCCCN1CCCC1 (centres undefined),-1%,3%,?,?
SMILES,ClpP mod,TDP1 block,TDP1 cell noCPT,TDP1 cell CPT
CN(C)c1ccc(CNC(=O)CCn2cccn2)cc1,-6%,3%,3%,7%
Cc1cccc(-c2cc3nc4c(c(N5CCC6(CC5)OCCO6)n3n2)CCCC4)c1,-14%,.,-26%,-30%
COc1ccc2oc(=O)c(C(=O)NCc3ccc(F)cc3)cc2c1,1%,4%,-1%,14%
O=C(COc1ccccc1C(=O)Nc1ccccc1)Nc1ccccc1Br,1%,.,?,?
Cc1ccc(S(=O)(=O)N(C)C)cc1NC(=S)NC(=O)C12CC3CC(CC(C3)C1)C2,2%,5%,8.2µM*,9.2µM*
C=Cc1ccc(CSc2nc(-c3ccccc3C)nc3c2Cc2c(CO)cnc(C)c2O3)cc1,-3%,5%,21µM*,?
CCOc1ccc(C(=O)Nc2ccccc2N2CCN(C(=O)c3ccccc3)CC2)cc1[N+](=O)[O-],-3%,3%,12µM*,7.3µM*
O=C(O)c1cccc(Nc2ncnc3scc(-c4ccccc4)c23)c1,-7%,.,?,?
CC(C)CNc1nc2c(c(=O)n(C)c(=O)n2C)n1Cc1cccc(Br)c1,-1%,0%,23µM*,21µM*
C/C(CC(C)C)=N/Nc1ccc([N+](=O)[O-])cc1[N+](=O)[O-],1%,14%,?,?
Cc1ccccc1NC(=O)c1ccc(NS(=O)(=O)c2cc(C(C)(C)C)cc(C)c2C)cc1,-1%,5%,15µM*,?
COc1ccccc1C(=O)Nc1ccc2nc(SCC(=O)N3CCCC3)sc2c1,-1%,-2%,4.1µM*,?
CN(CC(=O)NCc1ccc2c(c1)OCO2)S(=O)(=O)c1ccc(F)cc1,.,.,-8%,20%
C1CCN(Cc2nnnn2CC2CCCO2)CC1 (centres undefined),.,-4%,-3%,2%
CCc1ccc(CNC(=O)Cc2ccc(NC(=O)C3=C(C)OCCS3)cc2)cc1,.,-17%,1.3µM*,1.2µM*
COc1cc(C(=O)NNC(=S)NC(=O)c2ccc3c(c2)OCO3)cc(OC)c1OC,.,4%,?,21µM*
Cc1cccc(C)c1-c1ccc(CN2C(CC(C)C)C(=O)N(Cc3cn(CCO)nn3)CCS2(=O)=O)cc1 (centres undefined),-1%,.,?,?
OCC1NCC(O)C(O)C1O (centres undefined),.,9%[56.1 µM],.,.
CCCCCc1c(-c2ccccc2)ncn1CCc1ccccc1OC,2%,.,15µM*,23µM*
Cc1ccc(N(CC(=O)NCc2ccc(Cl)cc2)S(C)(=O)=O)cc1,1%,.,2%,-21%
COc1ccc(/C=N/NC(=O)c2cccc([N+](=O)[O-])c2)cc1O,.,-2%,?,-29%
COc1ccc(N2Cc3cccc(C(=O)Nc4ccc(C)cc4)c3C2=O)cc1,-18%,?,-19%,?
CCN1C(=O)c2cccc3cccc1c23,-2%,5%,?,29µM*
CCOC(=O)c1c(C)oc2nc(C)nc(N3CCN(c4ccccc4)CC3)c12,-4%,5%,15µM*,9.2µM*
CCN(CC)S(=O)(=O)c1ccc(C(=O)NCCSc2c[nH]c3ccccc23)cc1,1%,-8%,?,21µM*
